# Whole data set: some 33,000 sequences, median “E-score (-0.5 to 0.5)” near -0.053, cut for the highest 2% near 0.37. The list comes from a sample in which the highest values are over-represented; it also holds similar and randomly drawn sequences.
# Target: Hap1 (UniProt P0CE41)
# Test: PBM E-score (8-mer binding enrichment) (E-score (-0.5 to 0.5)); higher = stronger / more preferred TF binding
# Settings: protein concentration: 200 nM; construct: GST-DNA-binding domain
# Description: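 Universal 'all 10-mer' protein binding microarrays (Agilent AMADID 015681) probed with GST-tagged S. cerevisiae TFs (full-length or DBD) made by in vitro transcription/translation (PURExpress), about 100-200 nM. Bound TF was detected with fluorescent anti-GST. Each ungapped 8-mer (which stands for itself and its reverse complement) is scored by the PBM enrichment score (E-score), a modified Wilcoxon-Mann-Whitney statistic from -0.5 to +0.5, computed with the Universal PBM Analysis Suite. Scale: above 0.35 generally sequence-specific binding.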
# UniProt P0CE41, sequence (P0CE41 whole entry): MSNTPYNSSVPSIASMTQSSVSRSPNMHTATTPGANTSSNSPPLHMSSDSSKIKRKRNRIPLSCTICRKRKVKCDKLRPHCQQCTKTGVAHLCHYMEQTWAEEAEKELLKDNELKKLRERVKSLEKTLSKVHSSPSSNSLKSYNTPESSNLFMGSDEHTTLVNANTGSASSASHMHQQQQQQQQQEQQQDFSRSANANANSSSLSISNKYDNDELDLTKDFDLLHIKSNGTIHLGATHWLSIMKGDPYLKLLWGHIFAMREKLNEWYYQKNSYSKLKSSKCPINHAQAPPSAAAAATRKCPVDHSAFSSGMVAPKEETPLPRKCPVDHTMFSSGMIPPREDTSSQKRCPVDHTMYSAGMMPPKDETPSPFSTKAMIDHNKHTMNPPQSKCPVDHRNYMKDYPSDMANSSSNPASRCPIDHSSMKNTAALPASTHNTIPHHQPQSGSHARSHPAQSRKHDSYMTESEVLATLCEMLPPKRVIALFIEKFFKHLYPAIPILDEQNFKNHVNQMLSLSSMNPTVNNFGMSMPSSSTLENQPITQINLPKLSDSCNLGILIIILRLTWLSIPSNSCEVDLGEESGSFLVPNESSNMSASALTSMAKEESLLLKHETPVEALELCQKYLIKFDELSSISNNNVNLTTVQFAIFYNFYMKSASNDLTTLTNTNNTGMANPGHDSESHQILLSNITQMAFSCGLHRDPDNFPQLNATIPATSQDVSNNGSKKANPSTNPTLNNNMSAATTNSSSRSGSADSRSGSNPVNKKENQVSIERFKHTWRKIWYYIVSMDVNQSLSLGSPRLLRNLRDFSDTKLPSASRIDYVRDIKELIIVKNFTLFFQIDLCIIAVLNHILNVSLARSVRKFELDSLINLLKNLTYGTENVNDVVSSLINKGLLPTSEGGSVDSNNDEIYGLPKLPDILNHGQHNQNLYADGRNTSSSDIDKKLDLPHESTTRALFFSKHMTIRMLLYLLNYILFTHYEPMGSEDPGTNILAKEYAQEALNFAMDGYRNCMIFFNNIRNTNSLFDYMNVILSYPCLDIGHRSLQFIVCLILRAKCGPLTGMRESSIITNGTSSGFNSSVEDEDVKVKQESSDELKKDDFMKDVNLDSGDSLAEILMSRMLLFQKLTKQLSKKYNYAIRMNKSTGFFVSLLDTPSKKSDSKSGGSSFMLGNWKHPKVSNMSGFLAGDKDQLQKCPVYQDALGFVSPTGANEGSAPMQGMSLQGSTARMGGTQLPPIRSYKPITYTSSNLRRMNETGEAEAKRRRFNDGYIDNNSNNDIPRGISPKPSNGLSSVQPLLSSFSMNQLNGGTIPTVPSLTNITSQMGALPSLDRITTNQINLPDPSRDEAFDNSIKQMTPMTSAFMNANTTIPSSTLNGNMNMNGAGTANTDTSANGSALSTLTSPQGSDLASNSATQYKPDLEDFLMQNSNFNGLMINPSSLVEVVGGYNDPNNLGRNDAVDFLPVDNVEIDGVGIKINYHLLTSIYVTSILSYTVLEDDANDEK
row,Sequence,PBM E-score
1,AATGGTCA,-0.179
2,AGTGAGTC,-0.18
3,ACCGGAAA,0.417
4,CACGATAG,-0.138
5,ATAACGGC,0.355
6,GAACCGGC,0.239
7,ATATCCGC,0.387
8,ACTCGGAA,0.344
9,CGTGGTCC,-0.0363
10,AACAAGGG,-0.0715
11,CGTCGGAG,0.313
12,ATCCCAAG,-0.0728
13,CCGGAGGA,0.432
14,AGGCGGCC,0.0302
15,CACCGGTG,0.24
16,TCTGTCCA,0.00731
17,AGTCAGAT,-0.212
18,CGTTTTAA,-0.0609
19,CGCGCCGC,0.228
20,ACTCCGAT,0.406
21,AACTCTGG,-0.202
22,ACCGGACA,0.411
23,ACTCCGTA,0.244
24,CCCCGGCC,0.348
25,AAAAGGAA,0.0913

row,Sequence,PBM E-score
1,ACTAAACG,-0.112
2,ATCGGCGA,0.357
3,TGTCCACA,-0.159
4,AGCTTTGA,-0.0822
5,CGGACGAC,0.371
6,CCCGAGAA,0.351
7,TCGTACCA,-0.114
8,AGTTCCTG,-0.178
9,CTCCGGGC,0.341
10,CCGGAGCA,0.418
11,CGCCGATC,0.326
12,GGGACTTA,0.0397
13,AGAAAAAG,-0.0187
14,CCAAATTC,-0.0397
15,AAGCCTAT,-0.101
16,CACCCGGA,0.364
17,CTGCGAGA,-0.215
18,AGCCCCGA,0.333
19,GGGTTACA,0.0182
20,CTTGGACA,-0.0486
21,CCGGGAAA,0.338
22,GCAGTAGA,-0.3
23,CCCCGGGG,0.388
24,CGGTGTTA,0.465
25,GCGGAGGA,0.17

row,Sequence,PBM E-score
1,CGCCATAA,-0.0284
2,TGGCAGAA,-0.0128
3,CCTCGGGC,0.31
4,CGCCGGCA,0.349
5,ACAACTTC,0.00956
6,ACGGAGAT,0.445
7,ATTACCGG,0.434
8,CAGACCAG,0.0149
9,CGGACCCC,0.233
10,AGAATCAT,-0.259
11,CAATCGGA,0.394
12,CACTCCGG,0.302
13,GTCCCGGA,0.343
14,GGCGGAAA,0.29
15,AGTTGCGG,0.153
16,CATTCCGG,0.322
17,GCGAACGA,0.00245
18,CCACTTTA,-0.00297
19,AGCCGGCA,0.334
20,AACGGACG,0.305
21,AAACCCCC,0.0478
22,AACGGTCA,0.246
23,ACCCGCTA,0.209
24,ACAGACGC,-0.0711
25,CCTGAGTC,-0.0525

row,Sequence,PBM E-score
1,CGGAGATC,0.411
2,AATTCCGG,0.451
3,CCTCCGTA,0.246
4,GATGGTGC,-0.29
5,ACTTCGGG,0.247
6,ACATCCGG,0.427
7,CAGAAACC,-0.0171
8,ACCCGATA,0.439
9,ACGCCGGC,0.405
10,CCGCCGAA,0.38
11,CGGACAAG,0.357
12,CTCTCGCA,-0.179
13,ACAGTGGA,-0.0195
14,GCGGAGAC,0.348
15,ATCGGGGG,0.349
16,GGGACTAA,0.0852
17,CTGGCTTC,-0.194
18,TACGGTAA,0.0382
19,GACAGAGC,-0.162
20,ATGCCTAA,-0.21
21,GGGATCTA,0.134
22,GTCCGAGA,0.437
23,ACCGGAAT,0.36
24,TCTTTTCA,-0.162
25,CGCAGGAG,-0.0823

row,Sequence,PBM E-score
1,CATCGCCC,0.128
2,ATACGGAT,0.204
3,AATCCGAT,0.401
4,ACACCGGA,0.395
5,ACATTCCC,0.0549
6,GTCGCGTA,-0.051
7,ACTGGACA,-0.00994
8,ATGTCCTG,0.00518
9,CATTCCGA,0.294
10,CACCGAGC,0.297
11,AGCCCGAA,0.3
12,AACCAAGT,-0.152
13,CTCGGCGA,0.383
14,AGAGTTAC,-0.312
15,CTCTCATC,-0.159
16,GCCCGGGC,0.434
17,CCACCGGG,0.34
18,TGGAAACA,-0.0875
19,CTCCGATC,0.311
20,GTCCTAGA,-0.246
21,AGCCGGAC,0.409
22,TACCGAGA,0.209
23,GCCCCCGA,0.2
24,GGCGAAAC,0.194
25,AATCGCAC,-0.23

row,Sequence,PBM E-score
1,AGAATTAC,0.0991
2,CCCGGGGC,0.33
3,CGGATACA,0.385
4,CTCGGAAA,0.346
5,GCATAGAC,-0.19
6,ACCGGAGC,0.409
7,AACGGAAT,0.306
8,CAGGACAA,0.0261
9,GAGACGCC,0.0301
10,GCGTTGAC,-0.207
11,AAAAGGTT,-0.211
12,CGGTCTGA,0.205
13,ATCGTCCA,-0.0714
14,ACGCTTGG,-0.193
15,GCTACGCC,-0.0393
16,CCGGCGGA,0.421
17,AGCCCCGG,0.373
18,ACTATCAA,0.0295
19,AGGCGGAG,0.175
20,CAGCGGAG,0.245
21,CCTCCGCG,0.198
22,CCCGGGTC,0.386
23,GCCTGGAC,-0.0392
24,CTCAGTTC,-0.241
25,ATCGGCGG,0.408

row,Sequence,PBM E-score
1,GCGGACGC,0.0721
2,CGACCTTC,0.0839
3,AGCACGAC,-0.133
4,AGGTCCGC,0.33
5,CCGATGCA,0.242
6,CGCGCCGA,0.317
7,CAACTCCA,-0.0501
8,CCCGGACA,0.39
9,AGTTTGTC,-0.117
10,ATTATCCC,0.0666
11,CGGTGATC,0.26
12,AGGCGTAT,-0.311
13,CACCGATG,0.196
14,CCTCTAAG,-0.337
15,CGGGTGAG,0.201
16,ACAAAAGC,0.0095
17,AAGTGCGA,0.00701
18,CGGAGCTA,0.443
19,ATTACCGC,0.274
20,CTCCCCGA,0.247
21,AACGCCGC,0.355
22,CCCGGGCG,0.383

# Source: the supplement of paper PMC3334620
